Measured potencies and affinities stand elsewhere. Calls of active or inactive are those of the source. How the calls were made is not given here.

This assay is described as follows: HEK293 cell cytotoxicity, dose response, cytotoxicity control, plate reader, cherry-picked samples (AID 743446). The following applies: active compounds read low; at 26 µM unless noted.
Regarding `COc1ccc(C(=O)Nc2ccc3ccccc3n2)c(OC)c1OC`, the max activity was -6.81% [at 0.1 µM] (inactive).

In the case of `O=C(CN1C(=O)c2ccccc2S1(=O)=O)c1ccc(F)c(F)c1`, the max activity is 11.6% (inactive). In the case of `O=C(Nc1ccc(NC(=O)c2ccco2)nc1)c1ccco1`, the max activity was -22.6% (inactive).

For the compound `Cc1cc(C(=O)CN2C(=O)c3ccccc3S2(=O)=O)c(C)n1C(C)C`, the max activity is -20.6% [at 3 µM] (inactive).

Take `COc1ccccc1CN(C)C[C@@H]1OCc2cnnn2CCCC(=O)N([C@H](C)CO)C[C@H]1C`: the max activity is 11% [at 0.38 µM] (inactive).

As to `COC(=O)c1c(N)sc(C(=O)NCCc2ccccc2)c1C`, the max activity is 16.2% [at 3 µM] (inactive). Under `C[C@H](CO)N1C[C@H](C)[C@H](CN(C)C(=O)Nc2cccc3ccccc23)OCCCC[C@H](C)Oc2ccc(NC(=O)NC3CCCCC3)cc2C1=O` stands 68.9% (inactive). Turning to `COc1ccc(S(=O)(=O)N(C)C[C@@H]2OCc3cnnn3CCCC(=O)N([C@@H](C)CO)C[C@H]2C)cc1`, the max activity was 0% [setting not given] (inactive). On to `Cc1ccnc(Nc2nc(-c3sc(C)nc3C)cs2)c1`, for which the max activity was -16.3% [at 6 µM] (inactive). On to `COc1ccc(C(=O)Nc2nnc(SCC(=O)NCc3ccco3)s2)c(OC)c1`, for which the max activity is 15% (inactive). Under `Cc1cc(C)n2c(Nc3ccc4c(c3)OCCO4)c(-c3cc4ccccc4o3)nc2n1` stands 52.8% (inactive); under `C=CCn1c(SCC(=O)Nc2ncc(Cc3ccc(C)c(Cl)c3)s2)nnc1-c1ccncc1`, -6.05% [at 3 µM] (inactive). Take `Cc1ccc(S(=O)(=O)N2CCCCC2)cc1NC(=O)c1ccc2c(=O)n3c(nc2c1)CCCCC3`: the max activity was 45.8% [at 6 µM] (inactive).

Values taken from PubChem BioAssay AID743446 (Broad Institute, 2014).
